# AHR activator = AHR activators, primary screen, cell-based, luminescence, luciferase reporter, human | AHR-responsive luciferase reporter cells | Aryl hydrocarbon receptor (Homo sapiens), P35869 | activation, % at 5 µM | 2.5% of 320,000 active; in the data active = activation above about 47%;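 also: 0% = vehicle wells and 100% = reference agonist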
# Efflux pump inh = inhibitors of Candida efflux pumps in yeast, primary screen, S. cerevisiae, Nile Red, multiplex; S. cerevisiae Candida pump triplex; 0.44% of 330,000 active; inhibition, % at 10 µM; AID 485275, 2010;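 active = plate passing quality check with inhibition over a set limit, or well fluorescence over plate mean plus 4 SD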;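 also: Nile Red retained in pooled yeast measured as flow cytometry median fluorescence; 0% = buffer negative control and 100% = Enniatin B positive control; higher means more Nile Red kept so more efflux inhibition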
# VLA-4 inh = inhibition in human VLA-4 binding assay, primary screen, VLA-4 allosteric modulator project, MLPCN library, flow cytometry, VLA-4 expressing cells | AID 2557, 2010 | 0.2% of 330,000 active | Integrin alpha-4 (Homo sapiens), P13612 | inhibition, % (about 7 µM as worked out from the volumes in the protocol) | ligand binding flow cytometry; in the data active = inhibition above about 50%
# ALR inh = inhibitors of human ALR sulfhydryl oxidase, primary screen, biochemical, H2O2 detection, HRP-luminol luminescence, single point | FAD-linked sulfhydryl oxidase ALR (Homo sapiens), P55789 | purified ALR, DTT oxidation | inhibition, % (test concentration not listed) | 3.8% of 290,000 active;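 active = mean replicate inhibition above about 79%, with every replicate also reaching it, limit read from the data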
# Bfl-1 A1 inh = caspase 3/7 activation in MEF A1-2A-BIM cells, primary screen, A1 inhibitor project, cell-based, luminescence, HTS | Caspase-Glo 3/7 luminescence, 3 h; percent of clofoctol response, vehicle zero | caspase activation, % (test concentration not listed) | 0.066% of 330,000 active;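 active = over half of replicate activation scores above 10%, or exactly half above 10 with the replicate mean above 10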
# Mot1-301 SUMO = yeast Mot1-301 growth rescue at high temperature, primary screen, SUMOylation pathway inhibitor project, S. cerevisiae, ATP luminescence, 38.5C; AID 2716, 2010; growth rescue, % at 18.8 µM; S. cerevisiae Mot1-301 growth rescue; percent above DMSO median, 100 means doubled; 1% of 320,000 active;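 active = every valid replicate shows activation above 250% relative to neutral control wells; inactive = the rest, any valid replicate at or below 250%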;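 also: OY570 slx delta 5 strain wells were the positive control but not used for scaling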
# AHR act confirm = AHR activators, confirmation, cell-based, luminescence, luciferase reporter, human; human cells, AHR-responsive luciferase reporter; shares compounds with AHR activator; activation, % at 9 µM; AID 2845, 2010; 87% of 2,300 active; in the data active = activation above about 49%;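 also: HepG2 hepatoma cells carrying a DRE-driven firefly luciferase reporter; 0% = vehicle wells and 100% = reference agonist wells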
# PXR act counter = human PXR activators, counter-screen for AHR activator project, cell-based, luciferase luminescence. activation, % at 11.6 µM. cell-based PXR reporter. shares compounds with AHR activator. 88% of 2,300 active; in the data active = activation above about 11%;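 also: human hepatoma DPX-2 cells expressing full-length human PXR; 0% = DMSO and 100% = reference agonist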
# Target sequence (O75469 whole entry, looked up): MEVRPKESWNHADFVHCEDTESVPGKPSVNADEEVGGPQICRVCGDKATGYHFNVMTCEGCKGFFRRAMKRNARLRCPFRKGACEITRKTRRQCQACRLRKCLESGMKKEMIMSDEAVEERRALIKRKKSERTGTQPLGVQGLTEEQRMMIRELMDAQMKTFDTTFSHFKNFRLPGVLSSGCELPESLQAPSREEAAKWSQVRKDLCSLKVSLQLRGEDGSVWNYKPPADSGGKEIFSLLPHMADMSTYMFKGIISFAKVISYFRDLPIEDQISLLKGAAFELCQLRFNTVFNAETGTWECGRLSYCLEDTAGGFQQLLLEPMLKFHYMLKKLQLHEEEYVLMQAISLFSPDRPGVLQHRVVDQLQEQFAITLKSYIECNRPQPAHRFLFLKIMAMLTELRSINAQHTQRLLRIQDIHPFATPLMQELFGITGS
# An asterisk follows results filed as active; / = no result shown. Compounds with a hit are over-represented: about 7.2% of the library has one in this group of screens.
SMILES,AHR activator,Efflux pump inh,VLA-4 inh,ALR inh,Bfl-1 A1 inh,Mot1-301 SUMO,AHR act confirm,PXR act counter
CCNC(=S)Nc1cccc(NC(=O)c2ccccc2O)c1,86*,0,-7,6,0,1,124*,14*
N#Cc1c(N)nc(N)nc1Nc1ccc(Br)cc1,83*,-2,1,/,-2,-6,72*,17*
Cc1ccc(N(C(=O)Cn2nnc(-c3ccc(F)cc3)n2)C(C(=O)NC(C)(C)C)c2ccncc2)cc1 (centres undefined),0,0,-16,/,-1,-14,/,/
CCCCC(=O)Nc1nc(C)c(-c2csc(Nc3cc(OC)ccc3OC)n2)s1,85*,0,8,-9,0,-5,82*,58*
COc1cc(/C=N/NC(=O)CCC(=O)Nc2ccc(F)cc2)ccc1O,0,0,7,38,0,-4,/,/
CC1CCCC(C)N1/N=C/C=C/c1ccccc1[N+](=O)[O-] (centres undefined),84*,0,2,/,0,-10,109*,67*
CCCCC(=O)Nc1ccc(C)c(S(=O)(=O)N2CCCCCC2)c1,1,0,5,-1,0,22,/,/
CN(C)c1ccc(NC(=O)/C=C/c2c(Cl)cccc2Cl)cc1,100*,0,30,27,0,10,147*,87*
O=Cc1ccc(N2N=C(c3ccccc3)CC2c2ccccc2)cc1 (centres undefined),7,0,-7,-10,1,9,/,/
Cn1c(SCC(=O)N/N=C/C=C/c2ccccc2[N+](=O)[O-])nc2ccccc21,117*,0,19,-3,0,16,56*,75*
Oc1ccc(/C=N/Nc2ccnc3cc(Cl)ccc23)c(O)c1O,-2,0,0,2,-1,-6,/,/
O=S(=O)(Nc1cccc(S(=O)(=O)N2CCCC2)c1)c1ccc(Cl)s1,-1,0,22,/,0,-1,/,/
Cc1cccc(Nc2nc3ccccc3s2)c1C,101*,0,-13,-7,-4,25,50*,72*
CC1CCN(C2(O)C(=O)Nc3ccc(Br)cc32)CC1 (centres undefined),-4,0,5,-7,1,-9,/,/
CCOc1ccc2oc(C(=O)Nc3ccc4c(c3)OCO4)c(C)c2c1,83*,0,4,-8,-5,9,38,25*
CCOC(=O)N/N=C/c1c(C)c(C(=O)c2ccc(F)cc2)n2ccccc12,84*,0,-4,59,1,-10,104*,74*
C(=C\c1nc(N2CCCC2)c2ccccc2n1)/c1ccccc1,162*,0,15,10,-1,10,145*,45*
CC1Oc2ccccc2OC1C(=O)Nc1nccs1 (centres undefined),80*,0,1,-7,0,10,105*,10*
N#Cc1ccc(NC(=O)Nc2ccc(Cl)cc2)cc1,-10,0,-9,-4,-1,-20,/,/
Cc1ccc(-c2nnc(SCC(=O)NNC(=O)COc3ccccc3C)n2C)cc1,0,-1,14,-3,0,-18,/,/
CC(=NCCc1ccccc1)C1=C(O)CCC1=O,1,0,31,-1,0,-2,/,/
O=C(CSc1cccc[n+]1[O-])Nc1cc2c(cc1Cl)C(=O)c1ccccc1C2=O,121*,0,-51,/,-2,-2,135*,54*
Cc1cccc(C)c1NC(=O)CN(C)C(=O)CC1Sc2ccccc2NC1=O (centres undefined),11,0,5,17,1,-9,/,/
CC(C)(C)NC(=S)Nc1ccc(Br)cc1,2,0,-12,3,0,10,/,/
CCOC(=O)c1sc(NC(=O)CSc2ncccn2)nc1C,-4,0,12,-3,0,0,/,/
SMILES,AHR activator,Efflux pump inh,VLA-4 inh,ALR inh,Bfl-1 A1 inh,Mot1-301 SUMO,AHR act confirm,PXR act counter
N/C(=N/OC(=O)c1cccc([N+](=O)[O-])c1)c1cccc([N+](=O)[O-])c1,3,0,8,-3,0,8,/,/
CCOC(=O)C1Oc2ccccc2C(c2cccc3ccccc23)=C1C(=O)OC (centres undefined),/,0,/,/,/,/,/,/
COc1ccc(Cl)cc1NC(=O)C/C(C)=N/NC(=O)c1ccc(O)cc1,/,0,11,-11,1,-7,/,/
C=CCn1c(=N)n(CC(=O)c2ccc(Br)cc2)c2ccccc21,86*,0,2,0,0,-21,96*,31*
O=C(CN1CCN(c2ccccc2O)CC1)Nc1ccccc1C(=O)NCCc1ccccc1,91*,0,-10,72,-1,115,93*,85*
Cc1ccc[n+](CC(=O)c2ccc(Br)cc2)c1C,83*,0,10,11,0,-5,47*,/
COC(=O)c1sccc1-c1ccc(C(=O)Nc2cccc(Cl)c2)o1,104*,0,16,2,1,0,74*,25*
COC(=O)CSc1[nH]c(=O)cc(C)c1C#N,4,0,3,-16,0,-13,/,/
Cc1ccc2c(C(=O)CNc3nncs3)c(C)[nH]c2c1,106*,0,-8,/,0,-3,36,17*
O=C(CCn1c(=O)sc2ccccc21)Nc1nc2ccccc2s1,106*,0,5,/,-1,12,44,98*
CCOC(=O)Cc1c(C)nc2c(-c3ccc(Cl)cc3)c(C)nn2c1C,10,0,6,0,0,2,/,/
COc1cc(NC(=O)CCC(=O)c2cccs2)cc(OC)c1,16,0,20,-2,0,-33,/,/
CC(OC(=O)c1cccc(Cl)c1)C(=O)NC1CCCCC1C (centres undefined),1,0,-1,-5,-1,6,/,/
